Laboratory results reported in the supplement of paper PMC11732987, “Enantioselective OTUD7B fragment discovery through chemoproteomics screening and high-throughput optimisation” (Communications Chemistry, 2025).

Legend:
Assay in all cases: log2 ratio of Biotin-Ahx-Ub-VS probe labelling (fragment/DMSO); higher = less target engagement (more negative = stronger competition), active = hit call of the paper (q ≤ 0.05, log2 ratio ≤ -1)
Conditions in all cases: compound concentration: 200 uM; treatment time: 3 h
USP42 = target: T1, USP42 (UniProt Q9H9J4)
T1 sequence (whole entry): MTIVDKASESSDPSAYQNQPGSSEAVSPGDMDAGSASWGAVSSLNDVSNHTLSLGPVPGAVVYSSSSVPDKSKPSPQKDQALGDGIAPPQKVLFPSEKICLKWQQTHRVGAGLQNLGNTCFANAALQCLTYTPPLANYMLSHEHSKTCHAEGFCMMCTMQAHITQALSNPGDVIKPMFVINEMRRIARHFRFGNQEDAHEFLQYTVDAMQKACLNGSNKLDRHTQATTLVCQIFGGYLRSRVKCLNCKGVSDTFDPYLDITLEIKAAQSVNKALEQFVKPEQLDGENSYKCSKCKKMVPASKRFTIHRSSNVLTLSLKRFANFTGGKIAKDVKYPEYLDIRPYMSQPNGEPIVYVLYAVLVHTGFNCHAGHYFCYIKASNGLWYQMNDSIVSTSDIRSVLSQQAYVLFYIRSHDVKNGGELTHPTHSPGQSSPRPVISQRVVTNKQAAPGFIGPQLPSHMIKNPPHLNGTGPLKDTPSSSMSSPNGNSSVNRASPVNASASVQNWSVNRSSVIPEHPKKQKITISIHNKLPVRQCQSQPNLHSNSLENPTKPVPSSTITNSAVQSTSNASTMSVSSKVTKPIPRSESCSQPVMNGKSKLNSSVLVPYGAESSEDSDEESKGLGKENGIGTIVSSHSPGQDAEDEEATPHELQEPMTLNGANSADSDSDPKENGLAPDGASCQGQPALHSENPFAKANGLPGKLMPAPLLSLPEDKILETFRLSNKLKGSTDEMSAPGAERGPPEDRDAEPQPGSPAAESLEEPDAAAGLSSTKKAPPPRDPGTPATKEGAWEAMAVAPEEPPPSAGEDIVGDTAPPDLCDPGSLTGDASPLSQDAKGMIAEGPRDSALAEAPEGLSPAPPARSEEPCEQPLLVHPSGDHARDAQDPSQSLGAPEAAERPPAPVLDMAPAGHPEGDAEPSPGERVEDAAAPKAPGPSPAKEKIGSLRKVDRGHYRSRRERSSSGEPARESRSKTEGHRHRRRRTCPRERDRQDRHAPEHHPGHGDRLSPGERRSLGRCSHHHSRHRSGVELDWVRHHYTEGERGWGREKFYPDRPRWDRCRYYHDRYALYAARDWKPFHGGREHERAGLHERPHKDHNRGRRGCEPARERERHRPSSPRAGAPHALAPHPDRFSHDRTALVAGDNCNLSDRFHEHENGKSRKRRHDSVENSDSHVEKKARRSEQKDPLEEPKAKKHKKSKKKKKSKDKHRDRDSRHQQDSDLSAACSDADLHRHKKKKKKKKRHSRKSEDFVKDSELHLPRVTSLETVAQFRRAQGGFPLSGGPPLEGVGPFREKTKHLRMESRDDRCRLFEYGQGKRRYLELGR
Procedure, shortened: (§1)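 Each value is an average log2 ratio of fragment to vehicle, tested by unpaired t-test. The underlying Spectronaut label-free quantities were global-median-normalised, and only proteins with ≥2 unique peptides were included. Triplicate HEK293T lysate samples (495 µg) were exposed to fragment at 200 µM or vehicle for 3 h, then to Biotin-Ahx-Ub-VS at 0.5 µM final for 1 h, before NeutrAvidin enrichment of labelled DUBs, LysC and trypsin digestion, and diaPASEF LC-MS/MS.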

USP46 = USP46 (UniProt P62068)
Procedure, shortened: as §1

USP47 = target: T2, USP47 (UniProt Q96K76)
T2 sequence (whole entry): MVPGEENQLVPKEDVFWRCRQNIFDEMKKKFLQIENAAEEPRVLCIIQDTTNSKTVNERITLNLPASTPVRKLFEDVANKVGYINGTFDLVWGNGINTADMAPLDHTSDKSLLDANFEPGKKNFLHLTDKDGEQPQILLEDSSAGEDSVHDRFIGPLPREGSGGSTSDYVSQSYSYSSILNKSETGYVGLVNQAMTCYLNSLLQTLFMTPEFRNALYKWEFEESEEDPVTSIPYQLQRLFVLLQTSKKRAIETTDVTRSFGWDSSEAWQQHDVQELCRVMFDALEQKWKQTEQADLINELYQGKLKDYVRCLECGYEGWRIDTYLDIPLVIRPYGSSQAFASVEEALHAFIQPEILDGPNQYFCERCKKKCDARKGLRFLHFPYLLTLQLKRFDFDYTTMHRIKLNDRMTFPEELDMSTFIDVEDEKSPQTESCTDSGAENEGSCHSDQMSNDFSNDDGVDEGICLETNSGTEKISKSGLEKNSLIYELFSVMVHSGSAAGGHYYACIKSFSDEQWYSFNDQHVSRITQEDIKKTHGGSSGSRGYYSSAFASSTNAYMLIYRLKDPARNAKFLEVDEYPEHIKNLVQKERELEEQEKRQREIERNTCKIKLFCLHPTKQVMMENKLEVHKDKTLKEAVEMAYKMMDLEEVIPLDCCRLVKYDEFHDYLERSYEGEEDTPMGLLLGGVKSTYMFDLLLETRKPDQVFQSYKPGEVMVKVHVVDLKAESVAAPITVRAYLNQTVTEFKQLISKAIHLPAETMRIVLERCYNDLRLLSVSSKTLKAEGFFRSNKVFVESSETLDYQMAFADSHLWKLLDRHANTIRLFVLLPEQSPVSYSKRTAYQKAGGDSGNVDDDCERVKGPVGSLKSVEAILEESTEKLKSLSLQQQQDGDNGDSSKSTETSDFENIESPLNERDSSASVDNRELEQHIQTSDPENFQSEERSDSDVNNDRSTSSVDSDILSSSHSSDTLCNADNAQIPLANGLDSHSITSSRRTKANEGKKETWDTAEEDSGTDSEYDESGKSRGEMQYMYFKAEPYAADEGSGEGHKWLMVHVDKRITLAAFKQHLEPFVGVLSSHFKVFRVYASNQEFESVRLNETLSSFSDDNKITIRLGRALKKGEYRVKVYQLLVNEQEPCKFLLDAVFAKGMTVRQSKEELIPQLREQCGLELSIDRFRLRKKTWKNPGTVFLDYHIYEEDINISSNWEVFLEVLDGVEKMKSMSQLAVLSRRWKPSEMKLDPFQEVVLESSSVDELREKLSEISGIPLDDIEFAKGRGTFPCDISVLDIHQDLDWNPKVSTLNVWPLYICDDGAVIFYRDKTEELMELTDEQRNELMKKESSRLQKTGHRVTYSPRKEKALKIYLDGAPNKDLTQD
Procedure, shortened: as §1

USP48 = target: T3, USP48 (UniProt Q86UV5)
T3 sequence (whole entry): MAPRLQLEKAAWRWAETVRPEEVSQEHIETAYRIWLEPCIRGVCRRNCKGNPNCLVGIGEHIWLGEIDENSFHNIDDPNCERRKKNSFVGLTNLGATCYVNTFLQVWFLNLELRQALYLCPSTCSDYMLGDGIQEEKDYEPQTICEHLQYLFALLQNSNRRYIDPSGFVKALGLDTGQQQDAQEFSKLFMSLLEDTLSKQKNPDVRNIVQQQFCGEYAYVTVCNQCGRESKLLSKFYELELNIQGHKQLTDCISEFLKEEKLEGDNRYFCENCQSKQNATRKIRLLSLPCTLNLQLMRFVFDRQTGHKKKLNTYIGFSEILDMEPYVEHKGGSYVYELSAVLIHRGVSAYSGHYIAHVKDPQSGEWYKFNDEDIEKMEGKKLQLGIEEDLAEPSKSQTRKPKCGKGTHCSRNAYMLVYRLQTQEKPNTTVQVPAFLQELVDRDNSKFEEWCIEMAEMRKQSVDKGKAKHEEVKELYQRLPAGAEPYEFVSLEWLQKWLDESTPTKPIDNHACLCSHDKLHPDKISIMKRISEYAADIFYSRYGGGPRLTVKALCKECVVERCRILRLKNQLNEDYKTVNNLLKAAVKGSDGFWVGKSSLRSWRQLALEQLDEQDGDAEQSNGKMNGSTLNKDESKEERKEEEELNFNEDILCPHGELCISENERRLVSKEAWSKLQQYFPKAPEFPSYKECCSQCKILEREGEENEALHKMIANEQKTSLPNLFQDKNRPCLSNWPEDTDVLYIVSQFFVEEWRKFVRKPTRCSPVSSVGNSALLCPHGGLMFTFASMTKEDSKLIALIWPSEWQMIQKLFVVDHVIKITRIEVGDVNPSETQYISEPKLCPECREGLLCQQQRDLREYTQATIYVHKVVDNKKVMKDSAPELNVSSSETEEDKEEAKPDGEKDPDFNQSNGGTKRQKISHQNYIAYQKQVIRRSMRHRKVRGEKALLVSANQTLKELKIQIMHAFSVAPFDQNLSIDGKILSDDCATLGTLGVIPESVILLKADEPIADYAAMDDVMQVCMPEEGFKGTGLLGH
Procedure, shortened: as §1

USP5 = target: T4, USP5 (UniProt P45974)
T4 sequence (whole entry): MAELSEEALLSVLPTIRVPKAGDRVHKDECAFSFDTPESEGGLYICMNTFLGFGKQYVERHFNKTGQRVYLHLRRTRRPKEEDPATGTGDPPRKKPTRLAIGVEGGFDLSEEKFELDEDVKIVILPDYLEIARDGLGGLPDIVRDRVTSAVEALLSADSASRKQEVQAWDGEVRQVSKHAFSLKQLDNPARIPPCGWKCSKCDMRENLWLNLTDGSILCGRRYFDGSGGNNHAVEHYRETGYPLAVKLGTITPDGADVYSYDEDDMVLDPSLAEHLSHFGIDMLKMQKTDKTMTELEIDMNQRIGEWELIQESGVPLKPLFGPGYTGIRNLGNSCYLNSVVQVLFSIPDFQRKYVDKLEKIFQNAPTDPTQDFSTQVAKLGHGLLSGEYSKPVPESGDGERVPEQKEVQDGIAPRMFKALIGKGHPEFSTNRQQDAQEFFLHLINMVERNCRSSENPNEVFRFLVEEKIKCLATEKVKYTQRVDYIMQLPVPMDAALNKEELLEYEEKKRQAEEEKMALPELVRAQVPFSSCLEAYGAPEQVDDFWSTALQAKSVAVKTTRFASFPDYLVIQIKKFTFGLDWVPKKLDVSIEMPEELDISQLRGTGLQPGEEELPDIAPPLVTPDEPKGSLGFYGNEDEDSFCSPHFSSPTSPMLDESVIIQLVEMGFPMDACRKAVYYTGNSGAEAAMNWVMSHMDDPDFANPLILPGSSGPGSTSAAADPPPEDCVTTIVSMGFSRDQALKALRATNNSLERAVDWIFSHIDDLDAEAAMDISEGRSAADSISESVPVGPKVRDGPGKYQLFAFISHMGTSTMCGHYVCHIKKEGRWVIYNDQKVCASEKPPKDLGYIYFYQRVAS
Procedure, shortened: as §1

USP54 = USP54 (UniProt Q70EL1)
Procedure, shortened: as §1

USP7 = USP7 (UniProt Q93009)
Procedure, shortened: as §1

USP8 = target: T5, USP8 (UniProt P40818)
T5 sequence (whole entry): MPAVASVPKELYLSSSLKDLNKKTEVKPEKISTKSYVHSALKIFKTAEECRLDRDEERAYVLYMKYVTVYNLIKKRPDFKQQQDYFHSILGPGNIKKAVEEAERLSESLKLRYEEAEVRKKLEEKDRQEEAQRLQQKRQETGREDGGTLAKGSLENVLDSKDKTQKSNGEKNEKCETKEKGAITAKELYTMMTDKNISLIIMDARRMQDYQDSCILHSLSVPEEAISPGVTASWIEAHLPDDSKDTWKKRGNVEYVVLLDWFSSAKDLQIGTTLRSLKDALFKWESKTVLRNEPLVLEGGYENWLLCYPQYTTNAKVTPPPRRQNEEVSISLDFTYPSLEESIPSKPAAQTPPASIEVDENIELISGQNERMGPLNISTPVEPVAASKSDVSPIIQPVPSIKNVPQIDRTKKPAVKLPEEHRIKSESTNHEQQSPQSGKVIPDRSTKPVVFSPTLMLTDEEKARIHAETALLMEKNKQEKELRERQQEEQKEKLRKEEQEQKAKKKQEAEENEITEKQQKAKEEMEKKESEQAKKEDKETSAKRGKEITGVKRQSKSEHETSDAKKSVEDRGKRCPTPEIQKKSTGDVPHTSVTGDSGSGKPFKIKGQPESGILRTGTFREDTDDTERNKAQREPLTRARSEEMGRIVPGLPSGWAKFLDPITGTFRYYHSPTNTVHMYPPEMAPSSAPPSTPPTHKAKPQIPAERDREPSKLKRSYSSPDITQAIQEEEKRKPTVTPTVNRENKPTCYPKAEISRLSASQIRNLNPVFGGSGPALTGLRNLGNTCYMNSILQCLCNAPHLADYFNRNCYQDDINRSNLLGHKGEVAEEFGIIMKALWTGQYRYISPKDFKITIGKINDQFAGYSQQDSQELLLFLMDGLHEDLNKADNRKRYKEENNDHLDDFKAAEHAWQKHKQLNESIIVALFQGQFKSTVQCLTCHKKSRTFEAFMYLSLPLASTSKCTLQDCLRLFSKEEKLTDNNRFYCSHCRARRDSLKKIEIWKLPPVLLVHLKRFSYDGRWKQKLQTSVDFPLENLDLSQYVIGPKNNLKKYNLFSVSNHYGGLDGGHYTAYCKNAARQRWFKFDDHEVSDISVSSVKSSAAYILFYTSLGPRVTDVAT
Procedure, shortened: as §1

USP9X = USP9X (UniProt Q93008)
Procedure, shortened: as §1

UniProt O00487 = target: UniProt O00487
Procedure, shortened: as §1

Measured: log2 ratio of Biotin-Ahx-Ub-VS probe labelling

USP9X, sequence (Q93008 whole entry): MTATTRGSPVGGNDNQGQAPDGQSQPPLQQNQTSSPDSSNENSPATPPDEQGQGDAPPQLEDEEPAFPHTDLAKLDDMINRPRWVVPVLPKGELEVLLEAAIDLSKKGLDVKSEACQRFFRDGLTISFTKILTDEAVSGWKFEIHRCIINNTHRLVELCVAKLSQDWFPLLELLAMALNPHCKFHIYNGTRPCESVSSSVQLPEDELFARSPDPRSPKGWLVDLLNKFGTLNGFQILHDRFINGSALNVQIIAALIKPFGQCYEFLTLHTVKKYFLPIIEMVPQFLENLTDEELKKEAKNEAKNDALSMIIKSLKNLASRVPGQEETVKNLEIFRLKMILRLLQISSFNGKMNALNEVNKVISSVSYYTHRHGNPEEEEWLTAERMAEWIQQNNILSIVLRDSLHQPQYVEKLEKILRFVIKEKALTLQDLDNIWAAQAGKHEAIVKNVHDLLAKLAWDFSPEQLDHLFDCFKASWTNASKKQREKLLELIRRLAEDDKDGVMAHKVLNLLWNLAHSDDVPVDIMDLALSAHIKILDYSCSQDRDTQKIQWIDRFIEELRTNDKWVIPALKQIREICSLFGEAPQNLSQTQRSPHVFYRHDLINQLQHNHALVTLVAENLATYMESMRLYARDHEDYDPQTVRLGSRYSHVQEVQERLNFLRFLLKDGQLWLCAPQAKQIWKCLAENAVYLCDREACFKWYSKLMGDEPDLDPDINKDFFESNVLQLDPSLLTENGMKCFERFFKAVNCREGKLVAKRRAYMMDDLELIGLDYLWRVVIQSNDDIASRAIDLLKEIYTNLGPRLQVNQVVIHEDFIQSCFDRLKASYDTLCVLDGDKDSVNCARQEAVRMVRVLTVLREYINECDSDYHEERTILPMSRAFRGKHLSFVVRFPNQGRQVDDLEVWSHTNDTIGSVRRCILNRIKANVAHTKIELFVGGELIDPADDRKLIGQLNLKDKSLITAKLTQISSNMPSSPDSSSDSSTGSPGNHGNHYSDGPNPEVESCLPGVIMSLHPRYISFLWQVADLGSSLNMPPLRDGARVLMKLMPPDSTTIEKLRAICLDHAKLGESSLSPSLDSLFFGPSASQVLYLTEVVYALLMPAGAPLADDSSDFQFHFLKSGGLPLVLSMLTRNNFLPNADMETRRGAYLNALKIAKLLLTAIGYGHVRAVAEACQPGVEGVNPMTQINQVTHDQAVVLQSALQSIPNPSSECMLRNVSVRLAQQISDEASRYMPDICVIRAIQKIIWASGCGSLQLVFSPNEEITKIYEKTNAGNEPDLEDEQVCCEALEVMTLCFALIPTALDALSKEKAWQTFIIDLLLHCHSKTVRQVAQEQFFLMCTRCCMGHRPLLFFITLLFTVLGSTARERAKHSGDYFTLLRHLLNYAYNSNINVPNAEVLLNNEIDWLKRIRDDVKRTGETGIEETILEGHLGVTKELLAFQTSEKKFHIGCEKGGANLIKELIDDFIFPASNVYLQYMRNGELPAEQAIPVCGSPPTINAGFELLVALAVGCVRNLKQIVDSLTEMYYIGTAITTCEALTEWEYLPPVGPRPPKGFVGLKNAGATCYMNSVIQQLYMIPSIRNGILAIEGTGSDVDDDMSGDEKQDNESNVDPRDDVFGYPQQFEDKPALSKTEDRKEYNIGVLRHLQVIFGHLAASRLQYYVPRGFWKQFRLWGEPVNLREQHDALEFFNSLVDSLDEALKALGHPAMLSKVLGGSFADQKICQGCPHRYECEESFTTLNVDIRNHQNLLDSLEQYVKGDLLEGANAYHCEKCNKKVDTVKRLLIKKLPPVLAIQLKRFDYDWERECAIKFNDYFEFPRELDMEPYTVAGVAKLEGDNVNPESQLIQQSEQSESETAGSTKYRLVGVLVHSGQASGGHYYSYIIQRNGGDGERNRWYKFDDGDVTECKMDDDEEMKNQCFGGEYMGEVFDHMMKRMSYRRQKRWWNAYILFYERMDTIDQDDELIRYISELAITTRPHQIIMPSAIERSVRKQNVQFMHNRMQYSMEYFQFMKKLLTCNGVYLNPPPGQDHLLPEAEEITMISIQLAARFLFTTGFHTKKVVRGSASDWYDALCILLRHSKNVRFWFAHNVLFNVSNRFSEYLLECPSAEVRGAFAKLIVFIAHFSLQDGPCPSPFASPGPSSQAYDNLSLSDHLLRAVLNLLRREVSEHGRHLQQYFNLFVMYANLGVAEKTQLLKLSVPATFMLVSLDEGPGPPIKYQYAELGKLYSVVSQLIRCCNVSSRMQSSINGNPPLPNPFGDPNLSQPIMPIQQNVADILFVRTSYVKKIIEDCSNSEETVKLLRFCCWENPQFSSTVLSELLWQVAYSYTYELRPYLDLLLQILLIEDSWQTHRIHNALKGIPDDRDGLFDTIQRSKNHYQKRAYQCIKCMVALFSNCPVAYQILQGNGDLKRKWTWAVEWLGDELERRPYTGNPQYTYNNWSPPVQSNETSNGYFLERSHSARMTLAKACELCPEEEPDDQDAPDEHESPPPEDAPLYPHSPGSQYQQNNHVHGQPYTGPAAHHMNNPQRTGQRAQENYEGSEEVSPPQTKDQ
USP54, sequence (Q70EL1 whole entry): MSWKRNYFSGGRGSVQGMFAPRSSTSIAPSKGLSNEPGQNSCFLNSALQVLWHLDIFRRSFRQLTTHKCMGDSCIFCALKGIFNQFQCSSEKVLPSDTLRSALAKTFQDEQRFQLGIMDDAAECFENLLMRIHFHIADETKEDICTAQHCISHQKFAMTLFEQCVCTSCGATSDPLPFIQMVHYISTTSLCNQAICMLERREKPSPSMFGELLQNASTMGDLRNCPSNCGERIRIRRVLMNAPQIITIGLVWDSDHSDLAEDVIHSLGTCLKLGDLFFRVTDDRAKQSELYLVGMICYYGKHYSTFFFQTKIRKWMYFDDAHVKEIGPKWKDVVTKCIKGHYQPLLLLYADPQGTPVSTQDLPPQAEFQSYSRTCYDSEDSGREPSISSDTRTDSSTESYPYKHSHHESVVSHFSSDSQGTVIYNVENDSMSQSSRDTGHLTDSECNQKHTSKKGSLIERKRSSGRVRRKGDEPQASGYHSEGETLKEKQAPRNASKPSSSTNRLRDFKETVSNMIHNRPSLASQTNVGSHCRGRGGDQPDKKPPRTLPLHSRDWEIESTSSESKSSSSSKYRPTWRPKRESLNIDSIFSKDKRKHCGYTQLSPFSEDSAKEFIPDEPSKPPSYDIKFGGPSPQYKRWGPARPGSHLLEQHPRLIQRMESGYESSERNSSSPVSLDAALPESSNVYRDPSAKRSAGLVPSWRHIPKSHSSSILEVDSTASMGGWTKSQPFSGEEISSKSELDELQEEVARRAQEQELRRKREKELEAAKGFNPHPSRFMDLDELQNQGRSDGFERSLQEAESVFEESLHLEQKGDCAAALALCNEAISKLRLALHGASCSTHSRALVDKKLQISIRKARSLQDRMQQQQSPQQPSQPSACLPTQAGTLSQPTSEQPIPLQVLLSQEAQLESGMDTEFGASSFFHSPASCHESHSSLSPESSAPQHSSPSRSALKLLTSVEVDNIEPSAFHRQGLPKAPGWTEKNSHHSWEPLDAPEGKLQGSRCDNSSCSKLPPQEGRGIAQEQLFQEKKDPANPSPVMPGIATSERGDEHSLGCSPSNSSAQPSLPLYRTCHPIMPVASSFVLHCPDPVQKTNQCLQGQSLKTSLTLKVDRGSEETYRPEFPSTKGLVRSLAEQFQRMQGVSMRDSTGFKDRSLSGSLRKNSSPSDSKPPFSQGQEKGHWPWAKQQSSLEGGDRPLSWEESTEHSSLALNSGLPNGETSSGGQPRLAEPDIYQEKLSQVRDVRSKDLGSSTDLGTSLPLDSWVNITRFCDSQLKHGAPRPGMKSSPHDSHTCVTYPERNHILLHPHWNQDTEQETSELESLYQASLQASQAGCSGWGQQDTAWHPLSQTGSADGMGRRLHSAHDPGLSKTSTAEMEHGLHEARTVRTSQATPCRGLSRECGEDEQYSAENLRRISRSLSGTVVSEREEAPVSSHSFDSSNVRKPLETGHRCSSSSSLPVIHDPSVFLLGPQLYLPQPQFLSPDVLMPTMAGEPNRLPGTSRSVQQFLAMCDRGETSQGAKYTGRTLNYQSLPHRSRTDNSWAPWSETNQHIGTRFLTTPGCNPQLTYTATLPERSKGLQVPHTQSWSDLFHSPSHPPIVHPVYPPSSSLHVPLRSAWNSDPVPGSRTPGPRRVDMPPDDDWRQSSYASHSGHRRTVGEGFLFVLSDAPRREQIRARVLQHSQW
UniProt O00487, sequence (O00487 whole entry): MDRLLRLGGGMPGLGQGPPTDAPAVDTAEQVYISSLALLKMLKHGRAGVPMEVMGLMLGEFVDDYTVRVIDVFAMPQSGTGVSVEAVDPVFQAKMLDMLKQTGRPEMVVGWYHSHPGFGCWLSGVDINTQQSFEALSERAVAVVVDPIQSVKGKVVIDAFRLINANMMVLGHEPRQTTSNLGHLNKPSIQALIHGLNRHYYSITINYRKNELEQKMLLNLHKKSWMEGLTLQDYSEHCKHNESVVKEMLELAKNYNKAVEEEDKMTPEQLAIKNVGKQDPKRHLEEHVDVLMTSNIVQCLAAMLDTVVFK
USP46, sequence (P62068 whole entry): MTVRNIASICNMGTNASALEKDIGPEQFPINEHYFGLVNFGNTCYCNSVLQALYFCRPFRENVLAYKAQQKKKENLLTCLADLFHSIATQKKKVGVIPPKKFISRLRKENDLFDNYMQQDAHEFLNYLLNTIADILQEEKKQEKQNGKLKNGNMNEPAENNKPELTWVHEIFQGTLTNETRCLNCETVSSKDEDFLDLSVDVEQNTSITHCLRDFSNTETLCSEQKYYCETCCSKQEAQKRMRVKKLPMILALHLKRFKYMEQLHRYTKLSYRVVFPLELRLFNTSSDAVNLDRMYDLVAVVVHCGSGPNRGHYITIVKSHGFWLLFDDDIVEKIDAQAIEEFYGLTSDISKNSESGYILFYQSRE

CCN(C(=O)CCl)C1CCCCC1
inactive: USP42 0.177 | USP46 -0.202 | USP47 -0.157 | USP48 -0.238 | USP5 0.443 | USP54 0.0425 | USP7 -0.372 | USP8 0.0715 | USP9X -0.0791 | UniProt O00487 0.0502
